From PubChem BioAssay AID1159580 (chemical genetic matrix, 2015)
Hit rate of the full screen: of about 5,500 compounds, about 2,000 (36%) were called active. About 18% were inconclusive and are not listed. No stated cut-off is given here; in the data, active means normalized growth mostly below about 0.91 (no sharp cut-off); inconclusive means no clear call, values can overlap the other calls; inactive means mostly above about 0.92. This is one part of the list.

Assay: chemical genetic growth profiling, strain panel (AID 1159580);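 further: tested at 20 µM; growth read once vehicle control cultures reached saturation at 30 °C; 1 = growth at the plate median or of vehicle wells; lower values mean less growth of the strain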
Conditions: growth OD

Measured: normalized growth

CC1(C)S[C@@H]2[C@H](NC(=O)C(C(=O)O)c3ccccc3)C(=O)N2[C@H]1C(=O)O (stereo partly drawn)
inactive: S. cerevisiae deletion strains, locus YJR075W, strain HOC1, active compounds read low 0.987 | S. cerevisiae deletion strains, locus YKL009W, strain mrt4, active compounds read low 0.971 | S. cerevisiae deletion strains, locus YKL068W, active compounds read low 0.994 | S. cerevisiae deletion strains, locus YKL085W, strain MDH1 (second series), active compounds read low 1 | S. cerevisiae deletion strains, locus YKL085W, strain MDH1, active compounds read low 1 | S. cerevisiae deletion strains, locus YKL160W, strain elf1, active compounds read low 1 | S. cerevisiae deletion strains, locus YKR001C, strain vps1, active compounds read low 0.982 | S. cerevisiae deletion strains, locus YKR026C, strain gcn3, active compounds read low 0.985 | S. cerevisiae deletion strains, locus YKR091W, strain srl3, active compounds read low 0.975 | S. cerevisiae deletion strains, locus YLL001W, strain dnm1, active compounds read low 0.932 | S. cerevisiae deletion strains, locus YLL026W, active compounds read low 0.96 | S. cerevisiae deletion strains, locus YLL041C, strain sdh2, active compounds read low 0.982 | S. cerevisiae deletion strains, locus YLR027C, strain aat2, active compounds read low 0.976 | S. cerevisiae deletion strains, locus YLR039C, strain RIC1, active compounds read low 0.989 | S. cerevisiae deletion strains, locus YLR058C, strain SHM2, active compounds read low 0.989 | S. cerevisiae deletion strains, locus YLR102C, strain apc9, active compounds read low 0.997 | S. cerevisiae deletion strains, locus YLR113W, strain HOG1, active compounds read low 0.992 | S. cerevisiae deletion strains, locus YLR221C, strain rsa3, active compounds read low 0.928 | S. cerevisiae deletion strains, locus YLR258W, strain gsy2, active compounds read low 0.967 | S. cerevisiae deletion strains, locus YLR262C, strain YPT6 (second series), active compounds read low 1 | S. cerevisiae deletion strains, locus YLR262C, strain YPT6, active compounds read low 1 | S. cerevisiae deletion strains, locus YLR268W, strain sec22, active compounds read low 0.987 | S. cerevisiae deletion strains, locus YLR320W, strain mms22, active compounds read low 0.967 | S. cerevisiae deletion strains, locus YLR330W, strain CHS5, active compounds read low 0.992 | S. cerevisiae deletion strains, locus YLR342W, strain FKS1 (second series), active compounds read low 0.998 | S. cerevisiae deletion strains, locus YLR342W, strain FKS1, active compounds read low 0.982 | S. cerevisiae deletion strains, locus YLR357W, strain rsc2, active compounds read low 0.967 | S. cerevisiae deletion strains, locus YLR370C, strain arc18, active compounds read low 0.926 | S. cerevisiae deletion strains, locus YLR371W, strain rom2, active compounds read low 0.988 | S. cerevisiae deletion strains, locus YLR384C, strain iki3, active compounds read low 0.969 | S. cerevisiae deletion strains, locus YLR418C, strain cdc73, active compounds read low 0.984 | S. cerevisiae deletion strains, locus YML016C, strain PPZ1, active compounds read low 0.99 | S. cerevisiae deletion strains, locus YML032C, strain rad52, active compounds read low 0.981 | S. cerevisiae deletion strains, locus YML120C, strain ndi1, active compounds read low 0.946 | S. cerevisiae deletion strains, locus YML124C, strain tub3, active compounds read low 1 | S. cerevisiae deletion strains, locus YMR058W, strain fet3, active compounds read low 0.971 | S. cerevisiae deletion strains, locus YMR078C, strain ctf18, active compounds read low 0.985 | S. cerevisiae deletion strains, locus YMR125W, strain sto1, active compounds read low 0.956 | S. cerevisiae deletion strains, locus YMR129W, active compounds read low 1 | S. cerevisiae deletion strains, locus YMR205C, strain PFK2, active compounds read low 0.98 | S. cerevisiae deletion strains, locus YMR223W, strain ubp8, active compounds read low 0.987 | S. cerevisiae deletion strains, locus YMR231W, strain pep5, active compounds read low 0.988 | S. cerevisiae deletion strains, locus YMR307W, strain GAS1, active compounds read low 0.917 | S. cerevisiae deletion strains, locus YNL067W, strain RPL9B, active compounds read low 1 | S. cerevisiae deletion strains, locus YNL071W, strain lat1, active compounds read low 0.995 | S. cerevisiae deletion strains, locus YNL153C, strain GIM3, active compounds read low 0.989 | S. cerevisiae deletion strains, locus YNL183C, strain NPR1, active compounds read low 0.94 | S. cerevisiae deletion strains, locus YNL209W, strain ssb2, active compounds read low 0.969 | S. cerevisiae deletion strains, locus YNL233W, strain BNI4, active compounds read low 0.975 | S. cerevisiae deletion strains, locus YNL248C, strain rpa49, active compounds read low 1.02 | S. cerevisiae deletion strains, locus YNL250W, strain rad50, active compounds read low 0.975 | S. cerevisiae deletion strains, locus YNL271C, strain bni1, active compounds read low 0.984 | S. cerevisiae deletion strains, locus YNL298W, strain CLA4, active compounds read low 0.99 | S. cerevisiae deletion strains, locus YNL307C, strain MCK1, active compounds read low 0.992 | S. cerevisiae deletion strains, locus YNL322C, strain KRE1 (second series), active compounds read low 0.971 | S. cerevisiae deletion strains, locus YNL322C, strain KRE1, active compounds read low 0.997 | S. cerevisiae deletion strains, locus YNR049C, strain mso1, active compounds read low 0.962 | S. cerevisiae deletion strains, locus YNR052C, strain pop2, active compounds read low 0.983 | S. cerevisiae deletion strains, locus YOL006C, strain TOP1, active compounds read low 0.985 | S. cerevisiae deletion strains, locus YOL012C, strain htz1 1.06 | S. cerevisiae deletion strains, locus YOL147C, strain pex11, active compounds read low 0.982 | S. cerevisiae deletion strains, locus YOR001W, strain rrp6, active compounds read low 1 | S. cerevisiae deletion strains, locus YOR061W, strain CKA2, active compounds read low 0.994 | S. cerevisiae deletion strains, locus YOR069W, strain VPS5, active compounds read low 0.991 | S. cerevisiae deletion strains, locus YOR070C, strain gyp1, active compounds read low 0.972 | S. cerevisiae deletion strains, locus YOR080W, strain dia2, active compounds read low 0.972 | S. cerevisiae deletion strains, locus YOR083W, strain WHI5, active compounds read low 0.994 | S. cerevisiae deletion strains, locus YOR106W, strain vam3, active compounds read low 0.993 | S. cerevisiae deletion strains, locus YOR136W, strain idh2, active compounds read low 0.98 | S. cerevisiae deletion strains, locus YOR144C, strain elg1, active compounds read low 0.983 | S. cerevisiae deletion strains, locus YOR184W, strain ser1, active compounds read low 0.978 | S. cerevisiae deletion strains, locus YOR231W, strain MKK1, active compounds read low 1.04 | S. cerevisiae deletion strains, locus YOR265W, strain rbl2, active compounds read low 0.964 | S. cerevisiae deletion strains, locus YOR270C, strain vph1, active compounds read low 0.978 | S. cerevisiae deletion strains, locus YOR290C, strain snf2, active compounds read low 0.961 | S. cerevisiae deletion strains, locus YOR316C, strain cot1, active compounds read low 0.981 | S. cerevisiae deletion strains, locus YPL051W, strain arl3, active compounds read low 0.992 | S. cerevisiae deletion strains, locus YPL078C, strain atp4, active compounds read low 1.01 | S. cerevisiae deletion strains, locus YPL106C, strain sse1, active compounds read low 0.937 | S. cerevisiae deletion strains, locus YPL240C, strain hsp82, active compounds read low 0.971 | S. cerevisiae deletion strains, locus YPL241C, strain CIN2, active compounds read low 0.997 | S. cerevisiae deletion strains, locus YPL256C, strain CLN2, active compounds read low 1.03 | S. cerevisiae deletion strains, locus YPR119W, strain clb2, active compounds read low 0.991 | S. cerevisiae deletion strains, locus YPR141C, strain kar3, active compounds read low 0.977 | S. cerevisiae deletion strains, locus YPR163C, strain tif3, active compounds read low 0.989 | S. cerevisiae deletion strains, locus YPR167C, strain met16, active compounds read low 0.99 | S. cerevisiae deletion strains, strain wtn01, active compounds read low 0.984 | S. cerevisiae strains, strain wild type, active compounds read low 0.999
